hNpr1 antagonist = Natriuretic polypeptide receptor (hNpr1) antagonism - Primary qHTS; HEK293 hNpr1 GloSensor cGMP, ANP-stimulated luminescence; Potency, µM (doses to about 46.3 µM), most hits filed as inhibitors; actives 1.6% (n = 76,000); AID 1347048, 2019; calls by dose curve; further: nearly all actives have a fitted effect of over 60% in size
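HEK293 cells stably expressing human Npr1 and cGMP GloSensor pGS-40F, loaded 2 h with 2% GloSensor reagent, given compound 30 min at room temperature. Luminescence read before and 20 min after 0.1 nM hNppA.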
SNCA expr inh = Primary qHTS assay for inhibitors of alpha-synuclein gene (SNCA) expression. HEK-293 SNCA-luciferase knock-in, luminescence, 24 h. Potency, µM (series often up to 57.2 µM), usual class: inhibitors. actives 0.17% (n = 140,000). AID 1671194, 2021; further: nearly all actives have a fitted effect of over 45% in size
SNCA viab count = GF-AFC viability counterscreen for inhibitors of alpha-synuclein gene (SNCA) expression. HEK-293-SNCA-luc viability, GF-AFC fluorescence, 24 h. Potency, µM (series often up to 57.1 µM), actives largely listed as cytotoxic. actives 0.12% (n = 150,000); further: nearly all actives have a fitted effect of over 30% in size
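HEK-293-SNCA-luc cells (1500/well) plated 24 h, then exposed 24 h to a dilution series; GF-AFC added 30 min at 37C, fluorescence 405/540 nm; normalised to medium-only and DMSO wells, Hill fit.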
HEK293 tox = Cytotoxic Profiling in HEK 293 Cell Line of Diverse Libraries Using Quantitative High-Throughput Screening; HEK 293 viability, ATP luminescence (CellTiter-Glo), 48-72 h; actives 6.6% (n = 94,000); Potency, µM (titrated, usually from 115 µM), hits mostly inhibitors; AID 1345083, 2018; further: nearly all actives have a fitted effect of over 60% in size
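Cells seeded first (HEK 293, 250 cells/well), then compound added by pintool. Incubation ran 48 or 72 hr at 37 degree Celsius. CellTiter-Glo was added and luminescence imaged after 10 min at room temperature.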
NIH3T3 tox = Cytotoxic Profiling in NIH 3T3 Cell Line of Diverse Libraries Using Quantitative High-Throughput Screening. NIH 3T3 viability, CellTiter-Glo ATP luminescence, 48-72 h. Potency, µM (top dose mostly 96.7 µM), actives largely listed as inhibitors. actives 4.3% (n = 94,000). AID 1345082, 2018; further: nearly all actives have a fitted effect of over 55% in size
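Mouse fibroblast NIH 3T3 cells, 400 per well, received compound via pintool and were incubated for 48 or 72 hr prior to CellTiter-Glo ATP luminescence measurement.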
Luciferase inh = Firefly luciferase inhibition profiling of diverse chemical library using quantitative high-throughput screening. Potency, µM (series often up to 115 µM), hits mostly inhibitors. Luciferin 4-monooxygenase (Photinus pyralis), P08659. purified P. pyralis luciferase, luminescence, biochemical. AID 1347043, 2019. actives 2.5% (n = 76,000); further: nearly all actives have a fitted effect of over 65% in size
Target sequence (P08659 whole entry, looked up): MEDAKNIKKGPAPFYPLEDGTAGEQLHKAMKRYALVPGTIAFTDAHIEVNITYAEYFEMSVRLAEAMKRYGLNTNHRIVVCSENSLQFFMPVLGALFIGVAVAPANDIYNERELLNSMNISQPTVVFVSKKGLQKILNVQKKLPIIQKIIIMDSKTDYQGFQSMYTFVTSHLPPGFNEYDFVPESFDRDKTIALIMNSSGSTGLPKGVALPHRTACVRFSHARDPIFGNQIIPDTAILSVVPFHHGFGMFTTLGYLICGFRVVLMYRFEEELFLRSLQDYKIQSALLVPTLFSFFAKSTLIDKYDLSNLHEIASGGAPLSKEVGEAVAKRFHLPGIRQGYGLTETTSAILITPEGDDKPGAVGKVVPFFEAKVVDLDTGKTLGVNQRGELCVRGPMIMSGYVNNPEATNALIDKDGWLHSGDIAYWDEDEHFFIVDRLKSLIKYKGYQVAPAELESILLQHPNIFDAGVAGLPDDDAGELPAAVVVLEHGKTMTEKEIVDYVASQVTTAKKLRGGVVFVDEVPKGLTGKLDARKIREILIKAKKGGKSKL
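Luminescence read by CCD imager after adding enzyme (10nM final) to wells holding compound, titrated in qHTS. Substrates 10uM each D-luciferin and ATP; buffer 50mM Tris acetate pH 7.5, 10mM Mg acetate, Tween-20, BSA.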
Hits are given with their value; - = inactive; ? = inconclusive; . = not tested or not shown; [ ] = remark or other dose. The list is not random: actives were taken first. Their share in the collection is about 7.4%. Unless noted, the call rests on the fitted dose curve; in most records, active means well fitted curve in the direction sought with a large enough effect; inconclusive means small, poorly fitted or top-dose-only effect, or another doubt; inactive means no such curve, though single readings can be large; an effect the other way counts as inactive or inconclusive.

SMILES	hNpr1 antagonist	SNCA expr inh	SNCA viab count	HEK293 tox	NIH3T3 tox	Luciferase inh
CC12CCC3C(C1)c1c(cc(O)c(C(=O)c4ccccc4)c1OC3(C)C)O2 (stereo not drawn)	.	.	-	.	.	.
C=C[C@H]1CN2CC[C@H]1C[C@@H]2CNCc1ccc(SC)cc1	-	-	-	89µM	?	-
CN1C2CCC1CC(OC(=O)N1Cc3ccccc3NC1=O)C2 (stereo not drawn)	.	.	-	.	.	.
Cn1nccc1C(=O)N1[C@H]2CC[C@@H]1c1cnc(-c3ccc(F)cc3)nc1C2	?	-	-	?	?	-
COc1cc2c(cc1Oc1ccccc1)NC(=O)C21CCN(CC2CC2)CC1	-	-	-	?	45µM	-
O=C(Nc1ccc2n(c1=O)C[C@H]1C[C@@H]2CN(CC2CCCCC2)C1)C1CCCCC1	-	-	-	56µM	?	-
C[C@@H]1O[C@@H](OC2CCC3(C=O)C(CCC4C3CCC3(C)C(C5=CC(=O)OC5)C(O)CC43O)C2)[C@H](O)[C@H](O)[C@H]1O[C@@H]1O[C@H](CO)[C@@H](O)[C@H](O)[C@H]1O (stereo partly drawn)	.	.	-	.	.	.
Cc1nc(-c2ccc(N(C)C)cc2)cc([C@H]2CN3CC[C@H]2C[C@@H]3CNCc2cccc(C#N)c2)n1	-	-	?	25µM	28µM	?
O=C(CCc1nc2ccccc2s1)N1[C@H]2CC[C@@H]1c1cnc(-c3ccc(F)cc3)nc1C2	0.71µM	-	-	40µM	-	-
COc1cc2c(cc1OCC1CC1)NC(=O)C21CCN(Cc2nccs2)CC1	-	-	-	?	?	-
Cc1nc(-c2ccc(N(C)C)cc2)cc([C@H]2CN3CC[C@H]2C[C@@H]3CNC(=O)C(C)(C)C)n1	-	?	?	56µM	89µM	-
Cn1nc(-c2ccc3ccccc3c2)cc1[C@H]1CN2CC[C@H]1C[C@@H]2CNC(=O)NCc1ccccc1	-	?	?	?	18µM	-
CCOC(=O)[C@H]1CN(C(=O)c2ccc(OC)cc2)[C@]2(C)C(=O)N(CC3CC3)c3ccccc3[C@H]12	.	-	-	?	?	.
CC[C@H]1CN2CC[C@H]1C[C@@H]2CNC(=O)Nc1ccc(Oc2ccccc2)cc1	-	?	-	25µM	28µM	-
CCCCCn1cc(C(=O)c2cccc3ccccc23)c2ccccc21	.	.	-	.	.	.
NC1=NC(=O)N2CC12 (stereo not drawn)	.	9.6µM	-	.	.	.
O=C(c1ccco1)N1[C@H]2CC[C@@H]1c1cnc(-c3ccc(F)cc3)nc1C2	?	-	-	45µM	-	-
O=C(Nc1ccc2c(c1)OCCO2)c1cccn(Cc2cccc([N+](=O)[O-])c2)c1=O	.	-	-	.	.	.
CCOc1ccc(Oc2ccc(OCc3cc(F)ccc3F)cc2)c(N)c1	.	.	-	.	.	.
CCOC(=O)[C@H]1CN(C(=O)C2CCCC2)[C@]2(C)C(=O)N(CC3CC3)c3ccccc3[C@H]12	.	-	-	?	?	.
Cn1nc(-c2ccc3ccccc3c2)cc1[C@H]1CN2CC[C@H]1C[C@@H]2CNC(=O)N1CCOCC1	-	-	-	?	?	-
CCCCn1cc(C(=O)c2cccc3ccccc23)c2ccccc21	.	.	-	.	.	.
Cn1nc(-c2ccc3ccccc3c2)cc1[C@H]1CN2CC[C@H]1C[C@@H]2CNS(=O)(=O)c1ccccc1	-	?	-	25µM	?	?
COc1cc2c(cc1OCc1ccncc1)NC(=O)C21CCN(c2ccccn2)CC1	-	-	-	?	?	-
COc1ccccc1N1CCN(C[C@H]2CN3CC[C@H]2C[C@@H]3CNC(=O)Nc2ccsc2)CC1	-	-	-	-	?	-
SMILES	hNpr1 antagonist	SNCA expr inh	SNCA viab count	HEK293 tox	NIH3T3 tox	Luciferase inh
Cc1nc(-c2ccc(N(C)C)cc2)cc([C@H]2CN3CC[C@H]2C[C@@H]3CNC(=O)N2CCOCC2)n1	-	-	-	?	?	-
C=C[C@H]1CN2CC[C@H]1C[C@@H]2CNS(=O)(=O)c1ccc(OC)cc1	-	?	-	-	-	-
C[C@H]1C(=O)O[C@H]2[C@H](O)[C@]34C5OC(=O)[C@]3(O[C@@H]3OC(=O)[C@H](O)C34[C@H](C(C)(C)C)[C@H]5O)C12O (stereo partly drawn)	.	.	-	.	.	.
CC[C@H]1CN2CC[C@H]1C[C@@H]2CNC(=O)Nc1ccccc1	-	-	-	-	-	-
CN(Cc1ccccc1)C[C@H]1CN2CC[C@H]1C[C@@H]2CNC(=O)c1ccccc1	-	-	-	?	?	-
CC(C)OC(=O)c1ccnc2cc(C(OCCN3CCCCC3)c3ccccc3Cl)sc12 (stereo not drawn)	.	.	30µM	.	.	.
COc1cc2c(cc1OCc1ccccc1)NC(=O)C21CCN(Cc2ccccn2)CC1	-	-	-	79µM	89µM	-
CC(=O)Nc1ccc(S(=O)(=O)N2C[C@@H]3C[C@H](C2)c2c(-c4cccs4)ccc(=O)n2C3)cc1	-	-	-	-	-	-
Cc1ccccc1-c1ccc2n(c1=O)C[C@H]1C[C@@H]2CN(C(=O)CCC(=O)O)C1	-	-	-	-	-	-
C#CCN(C)C[C@H]1CN2CC[C@H]1C[C@@H]2CNC(=O)Nc1ccc(C(C)=O)cc1	-	-	-	-	-	-
Cn1nc(-c2ccc3ccccc3c2)cc1[C@H]1CN2CC[C@H]1C[C@@H]2CNC(=O)COc1ccccc1	-	-	-	25µM	28µM	-
O=c1c(-c2cccs2)ccc2n1C[C@H]1C[C@@H]2CN(Cc2cc3ccccc3o2)C1	-	-	-	89µM	?	-
Cc1nc(-c2cccs2)cc([C@H]2CN3CC[C@H]2C[C@@H]3COC(=O)Nc2ccc(C(C)C)cc2)n1	?	?	?	5.6µM	8.9µM	?
COc1ccc(NC(=O)NC[C@H]2C[C@@H]3CCN2C[C@@H]3CN2CCN(c3ccccc3OC)CC2)cc1	-	-	-	89µM	?	-
CCOC(=O)[C@H]1CN(C(=O)CC2CCCC2)[C@]2(C)C(=O)Nc3ccccc3[C@H]12	.	-	-	?	?	.
COc1cc2c(cc1OCc1ccncc1)NC(=O)C21CCN(C(=O)c2cccnc2)CC1	-	-	-	-	35µM	-

Bioassay records from PubChem.
